assay: MRP1 drug-resistance reversers in H69AR cells – cell-based, doxorubicin co-treatment, pilot screen (AID 601); details: H69AR cells + 2 uM doxorubicin, CellTiter-Glo, 72 h; measured here: viability with 2 uM doxorubicin; at 10 µM; stronger effect = lower value

| Structure (SMILES) | viability [%] |
| --- | --- |
| CC[N+](C)(C)c1cccc(O)c1 | 85.3 |
| NC(Cc1ccc(Oc2ccc(O)cc2)cc1)C(=O)O (stereo not given) | 73.1 |
| COCCN(C(=O)CCC(=O)Nc1ccccn1)C(C(=O)NC1CCCC1)c1ccc(OC)cc1 (stereo not given) | 96.3 |
| Cc1ncc([N+](=O)[O-])n1CC(O)CCl (stereo not given) | 104 |
| CCCCOc1ccc(CC(=O)NO)cc1 | 54.3 |
| Nc1ccc2cn[nH]c2c1 | 111 |
| CCC(=NC(C)c1ccccc1)c1c(O)n(C)c(=O)n(C)c1=O (stereo not given) | 105 |
| C[C@]12C[C@H](O)[C@H]3[C@@H](CCC4=CC(=O)CC[C@@]43C)[C@@H]1CC[C@@H]2C(=O)CO | 94.3 |
| OCCOCCN1CCN(C(c2ccccc2)c2ccc(Cl)cc2)CC1 (stereo not given) | 89 |
| Cn1cc(NC(=O)c2cc(NC(=O)c3cc(NC=O)cn3C)cn2C)cc1C(=O)NCCC(=N)N | 96.3 |
| Cn1c(SCC(=O)N2CCOCC2)nnc1-c1cnccn1 | 98.7 |
| CC(=O)C1=C(O)C(=O)N(Cc2cccnc2)C1c1ccccc1 (stereo not given) | 95.3 |
| Cc1cccc(Nc2ccccc2C(=O)O)c1C | 103 |
| CCOC(=O)c1c(NCc2ccc3c(c2)OCO3)c2ccccc2[nH]c1=O | 93.1 |
| C[C@]12CC[C@H]3[C@@H](CCC4=CC(=O)CC[C@@]43C)[C@@H]1CC[C@@H]2C(=O)CO | 94.9 |
| COc1ccc2cc([C@H](C)C(=O)O)ccc2c1 | 83 |
| CCC(NC(C)C)C(O)c1ccc(O)c2[nH]c(=O)ccc12 (stereo not given) | 82.7 |
| COc1cc2nc(N3CCN(C(=O)C4CCCO4)CC3)nc(N)c2cc1OC (stereo not given) | 92 |
| CN1Cc2c(N)cccc2C(c2ccccc2)C1 (stereo not given) | 96.5 |
| C[C@H]1C[C@H]2[C@@H]3CCC4=CC(=O)C=C[C@]4(C)[C@@]3(Cl)[C@@H](O)C[C@]2(C)[C@@]1(O)C(=O)CO | 103 |

| Structure (SMILES) | viability [%] |
| --- | --- |
| C[C@]12CC[C@@H]3c4ccc(O[C@@H]5O[C@H](C(=O)O)[C@@H](O)[C@H](O)[C@H]5O)cc4CC[C@H]3[C@@H]1C[C@@H](O)[C@@H]2O | 84.8 |
| Cc1c(C(=O)O)sc2ncn(C)c(=O)c12 | 91.7 |
| O=c1ccc(S(=O)(=O)N2CCC(Cc3ccccc3)CC2)c[nH]1 | 86.8 |
| CCn1cc(C(=O)O)c(=O)c2cnc(N3CCNCC3)nc21 | 90.9 |
| Nc1nnc(-c2cccc(Cl)c2Cl)c(N)n1 | 93.4 |
| O=C(O)CCCCCCC1C(=O)NC(=O)N1CCC(O)C1CCCCC1 (stereo not given) | 104 |
| COc1ccc(CN(CCN(C)C)c2ccccn2)cc1 | 74.4 |
| O=C(NCC1CCCCN1)c1cc(OCC(F)(F)F)ccc1OCC(F)(F)F (stereo not given) | 102 |
| c1ccc2nc(-c3nc4ccccc4[nH]3)ccc2c1 | 70.6 |
| CCCC(=O)Nc1ncnc2c1ncn2[C@@H]1O[C@@H]2COP(=O)(O)O[C@H]2[C@H]1OC(=O)CCC | 90.8 |
| COc1cc(OC)c(NC(=O)c2ccco2)cc1Cl | 96.9 |
| O=S(=O)(c1ccc(OCC(O)CN2CCC(Cc3ccccc3)CC2)cc1)N1CCOCC1 (stereo not given) | 94.2 |
| C/C(N)=C(/C#N)C(=O)COC(=O)CCSc1ccccc1 | 101 |
| CCCC(=O)O[C@]1(C(=O)COC(C)=O)CC[C@H]2[C@@H]3C[C@H](F)C4=CC(=O)C=C[C@]4(C)[C@@]3(F)[C@@H](O)C[C@@]21C | 104 |
| Cn1c(-c2ccccc2)cc(=O)c2ccccc21 | 103 |
| Cc1cccc(C)c1NC(=O)C1CCCCN1C (stereo not given) | 87.7 |
| CCC(NC(C)C)C(O)c1ccc(O)c(O)c1 (stereo not given) | 91.5 |
| C=C(c1cccc2ccccc12)P(=O)(O)O | 86.5 |
| COC(=O)CSc1nc(C)c(C(C)=O)cc1C#N | 80.4 |
| C[C@]12CC[C@@H]3c4ccc(O)cc4CC[C@H]3[C@@H]1CC[C@@H]2OC(=O)CCC(=O)O | 104 |
